High-throughput results (PubChem BioAssay)
This is a sample that favours compounds with a hit; in the whole collection about 3% have one here.
CHT block – inhibitors of human choline transporter CHT; hit rate 0.86% among 310,000; AID 488975, 2010; CHT-expressing cells, membrane potential dye, choline response; stronger effect = lower value; B-score at 10 µM;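 active means B-score over 3 SD under the library average, and starting fluorescence ratio not unusually high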;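 further: choline stimulus applied at its EC90 after an EC20 pre-addition; B-score computed on integrated fluorescence ratio after choline addition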
Target sequence (Q9GZV3 whole entry, looked up): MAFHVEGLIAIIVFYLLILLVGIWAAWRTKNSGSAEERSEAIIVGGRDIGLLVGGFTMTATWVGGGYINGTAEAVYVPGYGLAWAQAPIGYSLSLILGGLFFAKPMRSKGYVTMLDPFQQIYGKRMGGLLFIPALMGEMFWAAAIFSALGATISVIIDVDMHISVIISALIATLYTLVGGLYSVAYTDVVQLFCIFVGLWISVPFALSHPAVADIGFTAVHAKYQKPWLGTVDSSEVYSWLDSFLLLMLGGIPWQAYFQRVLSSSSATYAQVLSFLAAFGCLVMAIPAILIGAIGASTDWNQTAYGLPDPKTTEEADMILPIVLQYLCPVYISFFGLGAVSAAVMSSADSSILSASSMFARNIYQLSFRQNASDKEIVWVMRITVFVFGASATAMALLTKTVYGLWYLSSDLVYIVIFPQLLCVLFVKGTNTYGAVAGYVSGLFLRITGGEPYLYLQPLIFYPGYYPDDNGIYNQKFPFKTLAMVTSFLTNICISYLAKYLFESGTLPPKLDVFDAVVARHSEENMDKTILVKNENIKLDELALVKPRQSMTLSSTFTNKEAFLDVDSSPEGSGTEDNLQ
A1 inh – caspase 3/7 activation in MEF A1-2A-BIM cells, primary screen, A1 inhibitor project, cell-based, luminescence, HTS; Caspase-Glo 3/7 luminescence, 3 h; percent of clofoctol response, vehicle zero; caspase activation, % (test concentration not listed); hit rate 0.066% among 330,000; AID 2462, 2010;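 active means over half of replicate activation scores above 10%, or exactly half above 10 with the replicate mean above 10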
NALP1 inh – NALP1 inflammasome inhibitors in reconstituted yeast, colorimetric, S. cerevisiae, triplicate retest; S. cerevisiae NALP1/ASC/caspase-1 growth, X-gal OD620, 72 h; hit rate 0.61% among 280,000; inhibition, % at 10 µM; AID 2071, 2009; in the data active means inhibition mostly above about 24%, no sharp cut-off; inactive means mostly below about 32%
NALP3 yeast inh – NALP3 inflammasome inhibitors in reconstituted yeast, primary screen, luminescence, uHTS; Yeast reconstituted NLRP3/ASC/caspase-1, beta-gal luminescence, 24 h; inhibition, % at 10 µM; hit rate 0.39% among 330,000; AID 2825, 2010;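 active means inhibition of 50% or more; inactive means inhibition below 50%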;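 further: plate controls were induced DMSO wells for no effect and uninduced yeast grown without galactose for full effect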
CHT allo act – CHT positive allosteric modulators, primary screen, cell-based, membrane potential dye, choline EC20; B-score at 10 µM; CHT-expressing cells; stronger effect = higher value; LV-AA mutant CHT in HEK293 cells; hit rate 0.49% among 310,000; High affinity choline transporter 1 (Homo sapiens), Q9GZV3;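 active means initial fluorescence not abnormally high and integrated response B-score, plate-corrected, over 3 SD above library mean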
Mot1-301 SUMO – yeast Mot1-301 growth rescue at high temperature, primary screen, SUMOylation pathway inhibitor project, S. cerevisiae, ATP luminescence, 38.5C; AID 2716, 2010; growth rescue, % at 18.8 µM; S. cerevisiae Mot1-301 growth rescue; percent above DMSO median, 100 means doubled; hit rate 1% among 320,000;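 active means every valid replicate shows activation above 250% relative to neutral control wells; inactive means the rest, any valid replicate at or below 250%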;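 further: OY570 slx delta 5 strain wells were the positive control but not used for scaling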
Yeast Mot1 SUMO – growth restoration of Mot1-301 yeast on galactose, dose response, SUMO pathway inhibitor project, whole organism, S. cerevisiae, ATP luminescence, cherry-picked samples; shares compounds with Mot1-301 SUMO; S. cerevisiae Mot1-301 galactose growth, 24 h; -100 = growth of slx-deleted rescue strain; growth activity, percent, % at 42 µM; 2,300 tested, under 10 active;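 active means Signal drops as the depositor expects, and the fitted half-maximal dose is no more than ten times the top valid tested dose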;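 further: more negative values mean stronger growth rescue toward the control strain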
Starred values were filed as active, the others as inactive; [ ] = remark or other dose.

Screening CC(=O)N(CC(=O)O)c1ccccc1 returned CHT block inactive, A1 inh 1.2, NALP1 inh 27.2, NALP3 yeast inh -8.7, CHT allo act inactive and Mot1-301 SUMO -13.4.
CC(Oc1cccc(Cl)c1)C(=O)N(C)CC(=O)Nc1ccc(N2CCOCC2)cc1 (centres undefined) was read as CHT block inactive, A1 inh 0.6, NALP3 yeast inh 22.7, CHT allo act inactive and Mot1-301 SUMO -3.4.
Screening c1ccc(Cc2nnc3sc(-c4cccs4)nn23)cc1 returned CHT block inactive, A1 inh -0.4, NALP1 inh 4.6, NALP3 yeast inh 14.2, CHT allo act inactive and Mot1-301 SUMO 7.5.
`COc1cc(SC)ccc1C(=O)Nc1cc(C)c(OCC(=O)N2CCOCC2)c(C)c1` gave CHT block inactive, A1 inh 1.0, NALP1 inh -3.4, NALP3 yeast inh 6.5, CHT allo act inactive, Mot1-301 SUMO 562.0* and Yeast Mot1 SUMO -0.4.
Screening O=C(Cn1cnc2ccccc2c1=O)c1ccc(OC(F)F)cc1 returned CHT block inactive, A1 inh 0.6, NALP1 inh -18.8, NALP3 yeast inh 42.1, CHT allo act inactive, Mot1-301 SUMO 512.6* and Yeast Mot1 SUMO -0.1.
Screening N/C(=N\N=C\c1ccc(O)cc1)c1nonc1N returned CHT block inactive, A1 inh -5.8, NALP1 inh 12.7, NALP3 yeast inh 4.5, CHT allo act inactive, Mot1-301 SUMO 488.0* and Yeast Mot1 SUMO -0.8.
`O=C(CCN1CCN(c2ccccc2)CC1)Nc1ccc(Cl)cc1` gave CHT block inactive, A1 inh -0.1, NALP1 inh 30.2, NALP3 yeast inh 30.2 and CHT allo act inactive.
Screening CCOc1ccc2nc(COC(=O)c3ccncc3)c(C(=O)c3ccccc3)[n+]([O-])c2c1 returned CHT block inactive, A1 inh -0.3, NALP1 inh 2.1, NALP3 yeast inh 5.1, CHT allo act inactive and Mot1-301 SUMO -0.1.
O=C(CCc1nc(-c2ccccc2)no1)NCc1ccccc1CN1CCOCC1 was read as A1 inh -1.4, NALP3 yeast inh 0.7 and Mot1-301 SUMO -2.4.
For CN(C)C(=O)CCN1CCOCC1 the results were CHT block inactive, A1 inh -0.1, NALP1 inh 19.6, NALP3 yeast inh 5.5, CHT allo act inactive, Mot1-301 SUMO 559.9* and Yeast Mot1 SUMO -0.9.
`Cc1cc(C)c2cc(C)c3nnc(SCC(=O)NCc4ccc5c(c4)OCO5)n3c2c1` gave CHT block inactive, A1 inh -0.1, NALP1 inh 16.0, NALP3 yeast inh 9.5, CHT allo act inactive, Mot1-301 SUMO 621.2* and Yeast Mot1 SUMO -0.2.
`O=C(NCCCN1CCCC1=O)Nc1ccc([N+](=O)[O-])cc1` gave CHT block inactive, A1 inh -0.4, NALP1 inh 9.9, NALP3 yeast inh 6.4, CHT allo act inactive and Mot1-301 SUMO -1.6.
For CCN(CC)c1ccc(NC(=O)c2cccnc2)c(C)c1 the results were CHT block inactive, A1 inh -0.3, NALP1 inh 4.0, NALP3 yeast inh 4.2, CHT allo act inactive and Mot1-301 SUMO -19.1.
CC1(C)CNc2cc([N+](=O)[O-])ccc2S1 was read as CHT block inactive, A1 inh -0.3, NALP1 inh 5.9, NALP3 yeast inh 8.4, CHT allo act inactive, Mot1-301 SUMO 809.9* and Yeast Mot1 SUMO 2.0.
CCOc1ccc(CCNC(=O)COC(=O)CSc2ccccc2C)cc1OCC was read as CHT block inactive, A1 inh 0.4, NALP1 inh 17.9, NALP3 yeast inh -6.2, CHT allo act inactive and Mot1-301 SUMO 9.9.
Screening COCCN1C=C(C(=O)OC)C(c2cc3c(cc2Br)OCO3)C(C(=O)OC)=C1 returned CHT block inactive, A1 inh -0.6, NALP1 inh 10.8, NALP3 yeast inh 11.3, CHT allo act inactive, Mot1-301 SUMO 556.6* and Yeast Mot1 SUMO -0.4.
Screening N#Cc1nc(-c2ccccc2F)oc1NCCc1ccccc1 returned CHT block inactive, A1 inh 0.4, NALP1 inh 9.8, NALP3 yeast inh 31.2, CHT allo act inactive and Mot1-301 SUMO -10.2.
`O=C(COC(=O)c1cnccn1)Nc1cc(S(=O)(=O)N2CCOCC2)ccc1Cl` gave A1 inh 0.4, NALP3 yeast inh 11.8 and Mot1-301 SUMO -16.1.
`Cc1noc(C)c1S(=O)(=O)N1CCCC(C(=O)NCC2CCCO2)C1` (centres undefined) gave CHT block inactive, A1 inh 0.1, NALP1 inh 20.3, NALP3 yeast inh 11.4, CHT allo act inactive, Mot1-301 SUMO active and Yeast Mot1 SUMO 0.5.
Screening CCN1C(=O)[C@H]2[C@@H](c3ccc(-c4ccc(OC)cc4)cc3)N3CCC[C@@]3(C(=O)OC)[C@H]2C1=O returned CHT block inactive, A1 inh -1.5, NALP3 yeast inh 17.9, CHT allo act inactive and Mot1-301 SUMO -5.2.
`O=C1c2ccccc2NC(c2ccccc2O)N1O` (centres undefined) gave CHT block inactive, A1 inh -0.3, NALP1 inh 6.1, NALP3 yeast inh 35.5, CHT allo act inactive, Mot1-301 SUMO 383.8* and Yeast Mot1 SUMO -0.6.
For COc1cc(/C=N/NC(=O)c2cccc([N+](=O)[O-])c2)ccc1O the results were CHT block inactive, A1 inh -0.2, NALP1 inh -18.9, NALP3 yeast inh 1.6, CHT allo act inactive, Mot1-301 SUMO active and Yeast Mot1 SUMO -0.4.
For CCCCC(=O)NC(=S)Nc1cccc(C(=O)O)c1 the results were CHT block inactive, A1 inh -0.4, NALP1 inh -11.0, NALP3 yeast inh 15.3, CHT allo act inactive, Mot1-301 SUMO active and Yeast Mot1 SUMO -0.4.
Cc1ccc(NC(=O)C(=O)NCC2CCCN2S(=O)(=O)c2cccs2)cc1 (centres undefined) was read as CHT block inactive, A1 inh 1.7, NALP3 yeast inh 4.6, CHT allo act inactive, Mot1-301 SUMO 464.1* and Yeast Mot1 SUMO 0.4.
